The whole screen tested about 1,800 compounds, of which about 1,400 (78%) were called active. Inconclusive results (about 2%) are left out.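 Rule for the calls: active = fitted curve crossing a set activation limit at or below the highest valid dose tested; inconclusive = flat fit at 30 to 70% activation, or poor fit; inactive = the rest, including signal decreases.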 So high a share suggests a set chosen from earlier hits. The list is a sample of the results. Measured potencies and affinities stand elsewhere.
Assay: blockers of NLG process in reporter cells – D54 ERlucT cells, luminescence, cherry-picks, dose response (AID 624491);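 note: signal gain reflects blocked N-linked glycosylation of a luciferase reporter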
Settings: D54 ERlucT glycosylation luciferase reporter, 24 h, 100% = twice neutral-control luminescence; series mostly up to 19.5 µM

Activation (NLG inhibition), inactive:
COc1ccc(NC(=O)C2Cc3c(-c4ccc5c(c4)OCO5)ccnc3O2)cc1 (stereo not drawn)
O=C(O)c1ccccc1OC(C(=O)Nc1cc(Cl)cc(Cl)c1)c1ccccc1 (stereo not drawn)
CCOc1cc(S(=O)(=O)NCc2ccc(OC)cc2)c(OCC)cc1-n1cnnn1
CCOc1ccc2c(c1)C(=NNC(=O)c1ccncc1)c1cc(OCC)ccc1-2
O=C(Nc1cccc(C(F)(F)F)c1)c1sc(Cl)nc1C(F)(F)F
Cc1cc(O)c(NC(=O)c2cc([N+](=O)[O-])ccc2Cl)cc1C
O=C(Cc1cccs1)NCCS(=O)(=O)N1CCN(c2ccccc2F)CC1
CCc1ccc(NC(=O)Cn2c(=O)n(CCC(=O)NC3CCN(Cc4ccccc4)CC3)c(=O)c3ccccc32)cc1
CNC(=O)COC(=O)c1ccccc1C(=O)c1ccc(Cl)c([N+](=O)[O-])c1 11% [at 1.2 µM]
CCCn1c2ccccc2c2cnn(CC(=O)NC3CCCC(C)C3C)c(=O)c21 (stereo not drawn)
COc1ccc(CN(C(=O)c2ccc(CN3CCOCC3)o2)C(C(=O)NCC2CCCO2)c2ccc(F)cc2)cc1 (stereo not drawn)
Nc1c(C(=O)c2ccccc2)sc2nsc(SCCN3CCOCC3)c12
O=C1OC(c2ccc(F)cc2)CC1CN1CCOCC1 (stereo not drawn)
COC(=O)Nc1ccc(S(=O)(=O)N2CCCc3ccccc32)cc1
CCOc1ccc2[nH]c(=O)c(CN(Cc3ccc(F)cc3)C(=O)c3ccco3)cc2c1
O=C(N/N=C/c1cccnc1)c1cc(-c2ccc(Br)cc2)nc2ccccc12
Cc1cccc2[nH]c3c(N4CCC5(CC4)OCCO5)ncnc3c12
CC1Nc2ncnc(N3CCc4ccccc4C3)c2N(Cc2ccc(Br)cc2)C1=O (stereo not drawn)
COc1ccc(CN2C(=O)C(C)Nc3ncnc(N4CCc5ccccc5C4)c32)cc1 (stereo not drawn)
COc1ccc(Cn2c(=O)c3[nH]cnc3n(-c3ccccc3C)c2=O)cc1
O=C(Nc1ccccc1)N1CCC(c2nc(-c3ccc(S(=O)(=O)N4CCOCC4)cc3)no2)CC1
COc1cc(/C=C/C(=O)c2ccc(Cl)s2)cc(OC)c1O
COc1ccc(/C=C/C(=O)c2ccc3c4c(cccc24)CC3)cc1
COc1cc(O)c(C(=O)/C=C/c2ccccc2)c(OC)c1
CN1C/C(=C\c2ccc(N3CCOCC3)cc2)C(=O)/C(=C/c2ccc(N3CCOCC3)cc2)C1
COc1ccc(/C=C2\CN(Cc3ccccc3)C/C(=C\c3ccc(OC)cc3)C2=O)cc1
CCOc1ccc(/C=C/C(=O)c2ccccc2)cc1OC
COc1ccc(C(=O)/C=C/c2ccc(OC3CSC3)cc2)cc1OC

— PubChem BioAssay AID624491 (Broad Institute, 2012)
